Screens: PubChem, National Center for Advancing Translational Sciences (NCATS)
Cruzain inh Det – cruzain (T. cruzi) inhibition with detergent | purified cruzain, Z-FR-AMC fluorescence, 0.01% Triton | Potency, µM, without a hit: max response, negative = inhibition, hits mostly inhibitors | 200,000 tested, 0.43% active | AID 1478;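 note: plate controls were neutral wells for no effect and buffer without enzyme for full effect; nearly all actives have a fitted effect of over 40% in size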
Target sequence (P25779 123-467 limits assumed): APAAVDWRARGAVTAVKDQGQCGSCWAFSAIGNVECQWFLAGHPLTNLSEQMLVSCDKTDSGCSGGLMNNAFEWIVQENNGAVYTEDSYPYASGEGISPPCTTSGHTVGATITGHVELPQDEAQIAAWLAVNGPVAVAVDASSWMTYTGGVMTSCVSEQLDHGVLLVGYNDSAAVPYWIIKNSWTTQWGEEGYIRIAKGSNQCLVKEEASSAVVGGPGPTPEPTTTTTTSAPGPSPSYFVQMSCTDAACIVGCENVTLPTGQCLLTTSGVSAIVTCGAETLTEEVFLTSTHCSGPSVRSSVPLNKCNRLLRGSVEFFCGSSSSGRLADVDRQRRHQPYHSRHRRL
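Z-FR-AMC hydrolysis (2 uM substrate) by cruzain (1.5 nM) monitored kinetically at ex 360/em 450 nm after 15 min room-temperature compound exposure; 0.01% Triton X-100, pH 5.5, 5 mM DTT.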
Cruzain inh noDet – cruzain (T. cruzi) inhibition without detergent; P25779; purified cruzain, Z-FR-AMC fluorescence, no detergent; Potency, µM, without a hit: max response, negative = inhibition, hits mostly inhibitors; 200,000 tested, 2.3% active; AID 1476;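 note: plate controls were enzyme without inhibitor for no effect and buffer without enzyme for full effect; nearly all actives have a fitted effect of over 40% in size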
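Detergent-free condition (0.00005% Triton X-100) in acetate buffer pH 5.5 with DTT. 1.5 nM enzyme and compound were pre-mixed 15 min, then 2 uM Z-FR-AMC substrate added; reaction progress from fluorescence change between first and third reads (60 s).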
Papain inh – papain (Carica papaya) inhibition counter-screen; shares compounds with Cruzain inh Det; purified papain, Z-FR-AMC fluorescence cleavage; Potency, µM, for the others: max response, negative = inhibition, most hits filed as inhibitors; 410 tested, 41% active; AID 2161;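 note: 0% = no-compound wells and -100% = no-enzyme wells; nearly all actives have a fitted effect of over 35% in size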
* marks the source's active call; other numbers are inactive results. Compounds with a hit are over-represented: about 2.4% of the library has one in this group of screens. Calls come from the whole dose curve; as a rule, active = well fitted curve in the direction sought with a large enough effect; inconclusive = small, poorly fitted or top-dose-only effect, or another doubt; inactive = no such curve, though single readings can be large; an effect the other way counts as inactive or inconclusive. Potency is the fitted concentration of half-maximal effect.

Screening CCNc1ncc2nc(C)c(=O)n(Cc3cccc(OC)c3)c2n1 returned Cruzain inh Det 1% and Cruzain inh noDet 9%.
For CCCCOc1ccc(N2C(=O)CC(N(CCc3ccccc3)C(=O)/C=C/C(=O)O)C2=O)cc1 (stereo not given) the results were Cruzain inh Det 0% and Cruzain inh noDet inconclusive.
Screening CC1(C)S[C@@H]2[C@H](NC(=O)C(N)c3ccccc3)C(=O)N2[C@H]1C(=O)O (stereo not given in full) returned Cruzain inh Det 1% and Cruzain inh noDet 6%.
For O=C(Nc1ccc(C(=O)OCc2cc(=O)n3c4c(sc3n2)CCCC4)cc1)c1cccc(F)c1 the results were Cruzain inh Det 0% and Cruzain inh noDet 1%.
O=C(N[C@@H](Cc1ccccc1)C(=O)CCl)OCc1ccccc1 was read as Cruzain inh Det 0.16µM*, Cruzain inh noDet 0.32µM* and Papain inh 5µM*.
COc1ccc(OCC(=O)OCc2cc(=O)n3cc(C)sc3n2)cc1 was read as Cruzain inh Det -5% and Cruzain inh noDet -8%.
`CCOc1ccc(NC(=O)C2CCC(CNS(=O)(=O)c3ccc4c(c3)CCCC(=O)N4)CC2)cc1` (stereo not given) gave Cruzain inh Det 1% and Cruzain inh noDet 9%.
`Cc1ccccc1NC(=O)c1c(NC(=O)Cc2ccccc2)sc2c1CCC2` gave Cruzain inh Det -2% and Cruzain inh noDet -10%.
`CCC(=O)CC(c1ccccc1)c1c(O)c2ccccc2sc1=O` (stereo not given) gave Cruzain inh Det -14% and Cruzain inh noDet -10%.
`Cc1ccc2nc(NC(=O)C3CCN(S(=O)(=O)c4cccc5nsnc45)CC3)sc2c1` gave Cruzain inh Det -6% and Cruzain inh noDet inconclusive.
Screening Cc1ccc(CNC(=O)c2ccc3c(c2)CCN3S(=O)(=O)c2ccc(Br)cc2)cc1 returned Cruzain inh Det -1% and Cruzain inh noDet inconclusive.
CCc1ccc2[nH]c(=O)c(CN(Cc3ccco3)Cc3nnnn3Cc3ccco3)cc2c1 was read as Papain inh -19%.
Screening Cc1csc2nc(COC(=O)CNC(=O)c3ccc(F)cc3)cc(=O)n12 returned Cruzain inh Det -11% and Cruzain inh noDet -14%.
`Nc1ccc2c(c1)N1CCN=C1S2` gave Cruzain inh Det -8% and Cruzain inh noDet 10%.
For O=C(CSc1nnc(-c2ccco2)c(-c2ccco2)n1)Nc1ccccc1 the results were Cruzain inh Det 22µM*, Cruzain inh noDet 20µM* and Papain inh 25µM*.
`COc1cc(NC(=O)CN2C(=O)NC(C)(c3ccccc3)C2=O)c(C)cc1[N+](=O)[O-]` (stereo not given) gave Cruzain inh Det -5% and Cruzain inh noDet -11%.
Screening O=C(C[n+]1ccc2ccccc2c1)Nc1cc(C(F)(F)F)ccc1Cl returned Cruzain inh Det -2% and Cruzain inh noDet 4%.
`N#Cc1ccc(CN2CCC3(CC2)CCN(C(=O)c2cccc(F)c2)CC3)cc1` gave Cruzain inh Det 4% and Cruzain inh noDet -7%.
`Cc1nc(/N=C(\N)NC(=O)c2ccccc2)nc2ccccc12` gave Cruzain inh Det -11% and Cruzain inh noDet 3%.
For Cc1ccccc1NC(=O)CSc1nnc(-c2ccco2)c(-c2ccco2)n1 the results were Cruzain inh Det 25µM*, Cruzain inh noDet 3.2µM* and Papain inh 14µM*.
Screening CC1CN(C(=O)N2CCC(C(=O)NCCCc3ccccc3)CC2)c2ccccc2O1 (stereo not given) returned Cruzain inh Det -3% and Cruzain inh noDet 0%.
`COCCCn1c(=N)c(C(=O)NC2CCCC2)cc2c(=O)n3cccc(C)c3nc21` gave Cruzain inh Det -10% and Cruzain inh noDet inconclusive.
For COc1ccc(S(=O)(=O)NCCc2sc(-c3cccc(F)c3)nc2C)cc1 the results were Cruzain inh Det -6% and Cruzain inh noDet 2%.
Screening O=C(/C=C\c1ccc2c(c1)OCO2)NC1CC(=O)N(c2ccc(Cl)cc2)C1 (stereo not given) returned Cruzain inh Det -1% and Cruzain inh noDet -9%.
`O=C(NCc1ccco1)c1ccc2c(c1)N(Cc1cccc(Cl)c1)C(=O)c1ccccc1S2(=O)=O` gave Cruzain inh Det -4% and Cruzain inh noDet inconclusive.
Screening Cn1cc(C(=O)NCc2ccc(Cl)cc2)c(=O)c2cc(S(=O)(=O)N3CCCCCC3)ccc21 returned Cruzain inh Det -4% and Cruzain inh noDet -2%.
For CCN(c1ccccc1)S(=O)(=O)c1nnc(NC(=O)COc2ccccc2F)s1 the results were Cruzain inh Det -1% and Cruzain inh noDet 8%.
